Source: PubChem BioAssay
Hits are enriched below; roughly 3.6% of the tested compounds scored in any of these assays.
TRHR enhancer: qHTS for Small Molecule Agonists and Allosteric Enhancers of Human TRH Receptor: Primary Screen for Enhancers; Thyrotropin-releasing hormone receptor (Homo sapiens), P34981; enhancement, % at 2 µM; actives 0.66% (n = 360,000); TRHR cells, fluo-8 calcium fluorescence, EC20 TRH enhancement; in the data active means enhancement above about 30%; further: 0% is about no effect
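TRHR-expressing cells loaded with fluo-8 calcium dye were read kinetically (ex 480/em 530) during compound addition, then stimulated with an EC20 of TRH (10 nM final). Enhancement of the Gq-mediated intracellular calcium response was scored.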
D1 PAM: Potentiators of Human D1 Dopamine Receptor: qHTS | D(1A) dopamine receptor (Homo sapiens), P21728 | HEK293 TREx D1 cells, calcium flux, dopamine EC20 potentiation | potentiation, % at 10 µM | actives 0.036% (n = 360,000) | AID 504651, 2011; in the data active means potentiation above about 30%; further: 0% is about no effect
Target sequence (P21728 whole entry, looked up): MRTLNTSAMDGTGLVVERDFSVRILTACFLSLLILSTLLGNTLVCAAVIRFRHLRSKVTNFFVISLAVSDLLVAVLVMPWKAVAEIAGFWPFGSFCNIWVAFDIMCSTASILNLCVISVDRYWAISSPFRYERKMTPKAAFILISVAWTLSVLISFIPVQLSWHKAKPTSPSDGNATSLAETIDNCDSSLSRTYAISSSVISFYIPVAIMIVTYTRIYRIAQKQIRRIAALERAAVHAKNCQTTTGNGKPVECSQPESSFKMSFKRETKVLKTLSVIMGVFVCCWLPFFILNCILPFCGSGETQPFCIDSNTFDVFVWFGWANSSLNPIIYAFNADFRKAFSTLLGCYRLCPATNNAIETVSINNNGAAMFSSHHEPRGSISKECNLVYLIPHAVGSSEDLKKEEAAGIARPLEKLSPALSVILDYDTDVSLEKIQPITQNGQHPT
TRHR agonist: qHTS for Small Molecule Agonists and Allosteric Enhancers of Human TRH Receptor: Primary Screen for Agonists | actives 0.18% (n = 360,000) | activation, % at 2 µM | Thyrotropin-releasing hormone receptor (Homo sapiens), P34981 | TRHR cells, calcium flux fluo-8, FDSS agonist mode; further: 0% is about no effect
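Read-out: compound-evoked intracellular calcium rise in TRHR cells, fluo-8 dye, kinetic FDSS fluorescence at 1 s/cycle following a 10-cycle baseline. Cells cultured overnight before dye loading (30 min–1.5 h, RT).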
D1 agonist: Allosteric Agonists of the Human D1 Dopamine Receptor: qHTS. activation, % at 2 µM. actives 1% (n = 360,000). D(1A) dopamine receptor (Homo sapiens), P21728. HEK293 T-REx D1 cells, calcium flux, agonist mode. AID 504660, 2011; further: 0% is about no effect
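Inducible HEK293 T-REx D1 cells, force-coupled to calcium signalling, were plated at 4000 cells/well with tetracycline and held overnight at 30 C. After no-wash calcium dye loading, compound-evoked calcium rise over 180 s flagged agonists.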
LDHA inh: qHTS assay for inhibitors of human lactate dehydrogenase; L-lactate dehydrogenase A chain (Homo sapiens), P00338; purified LDHA, NADH/diaphorase-resazurin fluorescence; hits give low values; activity change, % (values are at about 110 or 230 µM); actives 0.15% (n = 480,000); AID 1347041, 2019; in the data active means activity change below about -30%;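 further: plate controls were DMSO wells for no effect and wells without enzyme for full effect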
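Human LDH5 (2 nM) was incubated with 0.06 mM NADH and 0.2 mM pyruvate for 5 min at room temperature in Tris pH 7.4. Remaining NADH was coupled through diaphorase/resazurin, and resorufin fluorescence was read at 0 and 20 min.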
D1 antagonist: Antagonist of Human D 1 Dopamine Receptor: qHTS; actives 3.2% (n = 360,000); activity change, negative = inhibition, % at 10 µM; HEK293 TREx D1 cells, calcium flux, dopamine EC80; hits give low values; in the data active means activity change below about -30%; further: on the % scale 0 is the no-effect control and ±100 the full control effect
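Calcium flux readout: force-coupled, inducible Hek293 Trex D1 line, cells induced overnight at 30 C with tetracycline, dye-loaded 30–90 min at RT. Antagonism scored against EC80 dopamine challenge given 180 s after compound.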
The depositor's hits bear a star. Unless noted, no stated cut-off is given here; in the data, active means activation above about 30%; inactive means the rest.

How did COc1ccc(S(N)(=O)=O)cc1C(=O)NCCCN1CCN(c2ccc(C)cc2)CC1 do in these assays?
TRHR enhancer: -3; D1 PAM: -20; TRHR agonist: 0; D1 agonist: 3; LDHA inh: -1; D1 antagonist: -42*

Results for O=C(Cn1ncc(Cl)c(Cl)c1=O)Nc1ccc2c(c1)OCO2 ?
TRHR enhancer: 2; D1 PAM: -9; TRHR agonist: 0; D1 agonist: 0; LDHA inh: 4; D1 antagonist: -50*

What do the screens show for `CN1CCC(N(C)CC(=O)Nc2ccc3c(c2)OC(F)(F)O3)CC1`?
TRHR enhancer: 4; D1 PAM: -8; TRHR agonist: 2; D1 agonist: 5; LDHA inh: -34*; D1 antagonist: -18

What do the screens show for `N#Cc1cccc(OCc2ccc(-c3ccccc3)cc2)c1`?
LDHA inh: -8

What do the screens show for `CC(OC(=O)c1cccc(-n2cnnn2)c1)C(=O)Nc1cccc(Cl)c1` (stereo not drawn)?
TRHR enhancer: -3; D1 PAM: -5; TRHR agonist: 0; D1 agonist: 8; LDHA inh: -2; D1 antagonist: -36*

What do the screens show for `COc1ccc(C(=O)NC(=S)Nc2ccccc2N2CCOCC2)cc1[N+](=O)[O-]`?
TRHR enhancer: -1; D1 PAM: 1; TRHR agonist: 0; D1 agonist: 3; LDHA inh: -2; D1 antagonist: -1

Results for O=C(NN1C(=O)c2ccccc2C1=O)c1ccncc1 ?
TRHR enhancer: 3; D1 PAM: -4; TRHR agonist: 1; D1 agonist: 6; LDHA inh: -10; D1 antagonist: -17

Results for N#Cc1ccc(NC(=S)/N=C(\N)c2ccccc2)cc1 ?
LDHA inh: -14

Results for COc1ccc(CNC(=O)[C@@H](NC(=O)C2CCN(S(=O)(=O)c3ccc(C)cc3)CC2)C(C)C)cc1OC ?
TRHR enhancer: -7; D1 PAM: 4; TRHR agonist: -1; D1 agonist: 0; LDHA inh: -3; D1 antagonist: -33*

What do the screens show for `O=C(/C=C/c1ccc(Br)cc1)c1ccc(Cl)cc1`?
LDHA inh: 11

How did CC(C)c1ccc(OCc2ccc(C(=O)O)o2)cc1 do in these assays?
TRHR enhancer: -2; D1 PAM: -6; TRHR agonist: 0; D1 agonist: 5; LDHA inh: 0; D1 antagonist: 4

What do the screens show for `CC1CCCC(NCC(O)COC(c2ccc(F)cc2)c2ccc(F)cc2)C1C` (stereo not drawn)?
TRHR enhancer: -3; D1 PAM: -8; TRHR agonist: 2; D1 agonist: 63*; LDHA inh: -7; D1 antagonist: 17

How did CCc1cccc(CN2CCC(CNC(=O)Nc3ccc(Cl)cc3)CC2)c1 do in these assays?
TRHR enhancer: 0; D1 PAM: -7; TRHR agonist: 1; D1 agonist: 39*; LDHA inh: 1; D1 antagonist: -44*

Results for Cc1ccc(S(=O)(=O)c2cn(CC(=O)Nc3ccc(Cl)cc3)c3ccc(F)cc3c2=O)cc1C ?
TRHR enhancer: -3; D1 PAM: -1; TRHR agonist: 1; D1 agonist: 3; LDHA inh: -4; D1 antagonist: 6

What do the screens show for `COc1ccc(NC(=O)Cc2cnc(-n3cccc3)s2)cc1OC`?
LDHA inh: 7

What do the screens show for `O=C(/C=C/c1cn(CC(O)CN2CCCCCC2)c2ccccc12)c1ccccc1` (stereo not drawn)?
TRHR enhancer: -2; D1 PAM: -5; TRHR agonist: 5; D1 agonist: 54*; LDHA inh: -2; D1 antagonist: -5

What do the screens show for `CCCCn1nc(C(=O)Nc2ccc(OC)c(OC3CCCC3)c2)c2ccccc2c1=O`?
LDHA inh: 25

Results for COc1ccc(CCNC(=O)Cn2c(=O)n(-c3ccc(F)cc3F)c(=O)c3sccc32)cc1OC ?
TRHR enhancer: 2; D1 PAM: -6; TRHR agonist: -1; D1 agonist: 0; LDHA inh: 2; D1 antagonist: -36*

How did Cc1ccc(Cl)cc1N1CCN(C(=O)c2ccc(NC3=NC4CS(=O)(=O)CC4S3)cc2)CC1 (stereo not drawn) do in these assays?
TRHR enhancer: -3; D1 PAM: -5; TRHR agonist: 1; D1 agonist: 4; LDHA inh: -2; D1 antagonist: -44*

How did O=C(NCCCN1CCN(c2ccccc2F)CC1)Nc1ccc(F)cc1 do in these assays?
TRHR enhancer: 3; D1 PAM: -11; TRHR agonist: 0; D1 agonist: 4; LDHA inh: -5; D1 antagonist: -79*

What do the screens show for `Cc1cc(C)n2c(SCC(=O)NCc3ccco3)nnc2n1`?
TRHR enhancer: 1; D1 PAM: 0; TRHR agonist: 1; D1 agonist: 0; LDHA inh: -9; D1 antagonist: -59*

What do the screens show for `Cc1c(C#N)c(N)nc2c3c(sc12)NC(=O)CC3c1ccc(F)cc1` (stereo not drawn)?
TRHR enhancer: -6; D1 PAM: -7; TRHR agonist: 0; D1 agonist: 1; LDHA inh: 17; D1 antagonist: -31*

What do the screens show for `O=c1c2ccccc2sn1-c1cc(S(=O)(=O)N2CCOCC2)ccc1N1CCCC1`?
TRHR enhancer: 2; D1 PAM: 0; TRHR agonist: -1; D1 agonist: 90*; LDHA inh: -10; D1 antagonist: 4

Results for Cc1oc2cc(OCC(=O)Nc3nccs3)ccc2c(=O)c1-c1ccc(Cl)cc1 ?
LDHA inh: 3

How did CCC(=O)NC(c1ccc(C)cc1)c1cc(Cl)c2cccnc2c1O (stereo not drawn) do in these assays?
TRHR enhancer: -9; D1 PAM: 3; TRHR agonist: 4; D1 agonist: 14; LDHA inh: 8; D1 antagonist: 2

What do the screens show for `O=C(O)c1csc(-c2ccccc2)c1`?
LDHA inh: -3

How did COc1cc(C)c(CN2CCN(CC(=O)Nc3ccccc3C(=O)NC3CC3)CC2)cc1OC do in these assays?
TRHR enhancer: -10; D1 PAM: -6; TRHR agonist: 0; D1 agonist: 0; LDHA inh: -8; D1 antagonist: -30*

How did Cc1ccc(CN2CCN(Cc3c[nH]c4ccccc34)CC2)cc1 do in these assays?
LDHA inh: 7

How did O=Cc1ccc(OCc2ccc(C(=O)O)cc2)c(Cl)c1 do in these assays?
LDHA inh: 0
